From PubChem BioAssay AID1159580 (chemical genetic matrix, 2015)
“And” between values parts separate entries of the source, which are not always exact repeats. Identical values can stand only once. The whole screen tested about 5,500 compounds, of which about 2,000 (36%) were called active. Roughly 18% stayed inconclusive and do not appear here. This is one part of the list. A number with no mark means an inactive call. No stated cut-off is given here; in the data, active means normalized growth mostly below about 0.91 (no sharp cut-off); inconclusive means no clear call, values can overlap the other calls; inactive means mostly above about 0.92.

Test: chemical genetic growth profiling, strain panel (AID 1159580);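 further: tested at 20 µM; growth read once vehicle control cultures reached saturation at 30 °C; 1 = growth at the plate median or of vehicle wells; lower values mean less growth of the strain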
Settings: S. cerevisiae deletion strains, growth OD

## CN[C@@H]1C(O)[C@@H](O[C@@H]2[C@@H](O)[C@H](O[C@H]3OC(CN)=CC[C@H]3N)[C@@H](N)C[C@H]2N)OC[C@]1(C)O (some centres undefined)
Locus YAL013W, strain DEP1, active compounds read low
  normalized growth: 1.02
Locus YAL021C, strain ccr4, active compounds read low
  normalized growth: 1.01
Locus YAL026C, strain drs2, active compounds read low
  normalized growth: 0.99
Locus YAL030W, strain snc1, active compounds read low
  normalized growth: 1.01
Locus YBL061C, strain skt5, active compounds read low
  normalized growth: 1.01
Locus YBR009C, strain hhf1, active compounds read low
  normalized growth: 0.968
Locus YBR021W, strain FUR4, active compounds read low
  normalized growth: 1.02
Locus YBR023C, strain chs3, active compounds read low
  normalized growth: 1.01
Locus YBR171W, strain sec66, active compounds read low
  normalized growth: 1.02
Locus YBR229C, strain ROT2, active compounds read low
  normalized growth: 1.02
Locus YBR231C, strain swc5, active compounds read low
  normalized growth: 1.02
Locus YBR279W, strain paf1, active compounds read low
  normalized growth: 1
Locus YCL011C, strain gbp2, active compounds read low
  normalized growth: 1
Locus YCL016C, strain dcc1, active compounds read low
  normalized growth: 0.997
Locus YCL029C, strain bik1, active compounds read low
  normalized growth: 0.997
Locus YCL061C, strain MRC1, active compounds read low
  normalized growth: 1.03
Locus YCL069W, strain vba3, active compounds read low
  normalized growth: 1.01
Locus YCR088W, strain abp1, active compounds read low
  normalized growth: 1.01
Locus YDL005C, strain med2, active compounds read low
  normalized growth: 1.01
Locus YDL035C, strain GPR1, active compounds read low
  normalized growth: 1.02
Locus YDL040C, strain nat1, active compounds read low
  normalized growth: 1.01
Locus YDL074C, strain BRE1, active compounds read low
  normalized growth: 1.08
Locus YDL101C, strain DUN1, active compounds read low
  normalized growth: 1.04
Locus YDL134C, strain PPH21, active compounds read low
  normalized growth: 1.02
Locus YDL185W, strain tfp1, active compounds read low
  normalized growth: 1
Locus YDL192W, strain arf1, active compounds read low
  normalized growth: 0.995
Locus YDR001C, strain nth1, active compounds read low
  normalized growth: 1.02
Locus YDR069C, strain doa4, active compounds read low
  normalized growth: 1.02
Locus YDR101C, strain arx1, active compounds read low
  normalized growth: 0.987
Locus YDR137W, strain rgp1, active compounds read low
  normalized growth: 0.998
Locus YDR150W, strain NUM1, active compounds read low
  normalized growth: 1.02
Locus YDR159W, strain sac3, active compounds read low
  normalized growth: 0.989
Locus YDR162C, strain NBP2, active compounds read low
  normalized growth: 1.03
Locus YDR195W, strain ref2
  normalized growth: 1.03
Locus YDR297W, strain sur2, active compounds read low
  normalized growth: 1.02
Locus YDR334W, strain swr1, active compounds read low
  normalized growth: 1.02
Locus YDR335W, strain msn5, active compounds read low
  normalized growth: 1.01
Locus YDR388W, active compounds read low
  normalized growth: 0.985
Locus YDR392W, strain spt3, active compounds read low
  normalized growth: 0.959
Locus YDR502C, strain sam2, active compounds read low
  normalized growth: 1.01
Locus YEL003W, strain gim4, active compounds read low
  normalized growth: 1.01
Locus YEL037C, strain rad23, active compounds read low
  normalized growth: 1.02
Locus YEL061C, strain CIN8 (second series), active compounds read low
  normalized growth: 1.02
Locus YEL061C, strain CIN8, active compounds read low
  normalized growth: 1.07
Locus YER015W, strain faa2, active compounds read low
  normalized growth: 1.02
Locus YER016W, strain bim1, active compounds read low
  normalized growth: 0.979
Locus YER110C, active compounds read low
  normalized growth: 0.96
Locus YER111C, strain swi4, active compounds read low
  normalized growth: 1.02
Locus YER155C, strain BEM2 (second series), active compounds read low
  normalized growth: 0.996
Locus YER155C, strain BEM2, active compounds read low
  normalized growth: 1
Locus YER167W, strain BCK2, active compounds read low
  normalized growth: 1.02
Locus YFR010W, strain ubp6, active compounds read low
  normalized growth: 1.03
Locus YGL078C, strain dbp3, active compounds read low
  normalized growth: 0.985
Locus YGL086W, strain mad1, active compounds read low
  normalized growth: 0.994
Locus YGL167C, strain pmr1, active compounds read low
  normalized growth: 1.02
Locus YGL173C, strain kem1, active compounds read low
  normalized growth: 1.02
Locus YGL227W, strain vid30, active compounds read low
  normalized growth: 1.02
Locus YGL240W, strain doc1, active compounds read low
  normalized growth: 1.03
Locus YGL248W, strain PDE1, active compounds read low
  normalized growth: 1.03
Locus YGL253W, strain hxk2, active compounds read low
  normalized growth: 1
Locus YGR078C, strain PAC10, active compounds read low
  normalized growth: 1.03
Locus YGR135W, strain pre9, active compounds read low
  normalized growth: 1.01
Locus YGR229C, strain SMI1, active compounds read low
  normalized growth: 1.05
Locus YGR252W, strain gcn5, active compounds read low
  normalized growth: 0.651 (active)
Locus YHR013C, strain ard1, active compounds read low
  normalized growth: 1.01
Locus YHR027C, strain rpn1, active compounds read low
  normalized growth: 1
Locus YHR030C, strain SLT2, active compounds read low
  normalized growth: 1 and 0.98
Locus YHR079C, strain IRE1 (second series), active compounds read low
  normalized growth: 1
Locus YHR079C, strain IRE1, active compounds read low
  normalized growth: 0.95
Locus YHR129C, strain ARP1, active compounds read low
  normalized growth: 1.02
Locus YHR142W, strain chs7, active compounds read low
  normalized growth: 1.02
Locus YHR200W, strain rpn10, active compounds read low
  normalized growth: 1
Locus YIL066C, strain RNR3, active compounds read low
  normalized growth: 1.02
Locus YIL073C, strain SPO22, active compounds read low
  normalized growth: 1.03
Locus YIL125W, strain kgd1, active compounds read low
  normalized growth: 1.01
Locus YIR030C, strain dcg1, active compounds read low
  normalized growth: 0.995
Locus YJL092W, strain hpr5, active compounds read low
  normalized growth: 1.02
Locus YJL095W, strain BCK1 (second series), active compounds read low
  normalized growth: 1.01
Locus YJL095W, strain BCK1, active compounds read low
  normalized growth: 1.06 and 0.978
Locus YJL115W, strain asf1, active compounds read low
  normalized growth: 1.02
Locus YJL129C, strain trk1, active compounds read low
  normalized growth: 1.02
Locus YJL134W, strain LCB3, active compounds read low
  normalized growth: 1.02
Locus YJL154C, strain vps35, active compounds read low
  normalized growth: 1.01
Locus YJL164C, strain tpk1, active compounds read low
  normalized growth: 1.01
Locus YJL166W, strain qcr8, active compounds read low
  normalized growth: 1.03
Locus YJL168C, strain set2, active compounds read low
  normalized growth: 0.997
Locus YJL187C, strain SWE1 (second series), active compounds read low
  normalized growth: 1.03
Locus YJR043C, strain POL32, active compounds read low
  normalized growth: 1.2 [resistant] (active)
Locus YJR066W, strain TOR1, active compounds read low
  normalized growth: 0.96
